Test results from PubChem BioAssay.

What follows are compounds tested against Nuclear receptor coactivator 3 (Homo sapiens) (UniProt Q9Y6Q9) (assay: NCOA3 GAL4-fusion reporter inhibition – cell-based, luminescence, quadruplicate, confirmation (AID 588792;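 further: 0% = DMSO treated cells and 100% = gossypol at 36 µM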)). Conditions: HEK293 GAL4-SRC3 luciferase reporter, at 3.6 µM, active compounds read high;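 active means mean inhibition over 43.08%, the solvent-only control mean plus 3 SD; inactive means the rest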.
Sequence of Nuclear receptor coactivator 3 (Homo sapiens) (Q9Y6Q9 whole entry, looked up, the tested form may be a part): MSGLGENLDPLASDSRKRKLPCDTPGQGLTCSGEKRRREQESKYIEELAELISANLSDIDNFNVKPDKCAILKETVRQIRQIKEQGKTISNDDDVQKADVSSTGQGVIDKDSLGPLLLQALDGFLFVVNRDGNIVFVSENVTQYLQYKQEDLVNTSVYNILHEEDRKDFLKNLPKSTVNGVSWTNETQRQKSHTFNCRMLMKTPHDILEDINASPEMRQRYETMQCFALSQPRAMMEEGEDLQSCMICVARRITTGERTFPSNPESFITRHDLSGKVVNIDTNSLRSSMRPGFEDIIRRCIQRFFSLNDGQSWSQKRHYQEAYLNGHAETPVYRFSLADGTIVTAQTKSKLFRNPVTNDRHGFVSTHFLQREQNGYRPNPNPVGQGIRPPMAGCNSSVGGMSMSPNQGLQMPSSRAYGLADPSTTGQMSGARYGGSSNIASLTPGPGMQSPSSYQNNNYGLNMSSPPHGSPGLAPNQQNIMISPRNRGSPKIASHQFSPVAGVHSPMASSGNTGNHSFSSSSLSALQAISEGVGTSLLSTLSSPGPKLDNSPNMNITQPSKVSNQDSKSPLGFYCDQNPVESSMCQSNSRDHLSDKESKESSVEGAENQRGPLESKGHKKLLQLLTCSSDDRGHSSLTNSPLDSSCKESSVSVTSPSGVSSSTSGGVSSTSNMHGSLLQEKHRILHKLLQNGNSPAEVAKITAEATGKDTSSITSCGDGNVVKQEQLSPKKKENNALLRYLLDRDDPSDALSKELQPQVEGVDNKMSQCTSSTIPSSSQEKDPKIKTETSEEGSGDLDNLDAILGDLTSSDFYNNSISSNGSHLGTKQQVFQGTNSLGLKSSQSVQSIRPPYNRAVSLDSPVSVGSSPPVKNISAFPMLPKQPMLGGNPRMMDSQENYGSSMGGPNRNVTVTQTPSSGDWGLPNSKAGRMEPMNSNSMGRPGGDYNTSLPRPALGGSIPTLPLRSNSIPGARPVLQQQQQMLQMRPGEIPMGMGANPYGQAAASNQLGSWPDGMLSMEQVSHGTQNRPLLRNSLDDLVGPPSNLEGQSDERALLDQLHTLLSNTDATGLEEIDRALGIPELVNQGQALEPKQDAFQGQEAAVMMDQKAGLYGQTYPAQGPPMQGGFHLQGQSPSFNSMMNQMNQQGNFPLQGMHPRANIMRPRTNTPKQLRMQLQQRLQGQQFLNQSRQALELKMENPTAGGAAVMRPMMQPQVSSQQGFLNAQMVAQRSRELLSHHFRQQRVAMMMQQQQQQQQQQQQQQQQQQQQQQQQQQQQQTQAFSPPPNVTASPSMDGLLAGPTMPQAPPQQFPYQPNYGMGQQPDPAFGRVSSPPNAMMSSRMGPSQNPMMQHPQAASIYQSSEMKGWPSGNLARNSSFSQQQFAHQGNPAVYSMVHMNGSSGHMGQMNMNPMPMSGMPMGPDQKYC

inhibition, inactive:
Cc1cccc(NC(=O)c2cc(-c3cccnc3)nc3c(C)cccc23)n1 7.37%
CCOC(=O)c1cccc(NC(=O)CSc2nc3cccnc3n2C)c1 9.81%
Cc1ccc(C)c(S(=O)(=O)N2CCCCC2CCNC(=O)C(=O)NCc2ccncc2)c1 (centres undefined) 0.55%
CC(=O)Nc1cccc(C(=O)/C=C/c2ccc(Br)cc2)c1 10.8%
COc1ccc(NC(=O)c2oc3ccc(S(=O)(=O)N4CCC5(CC4)OCCO5)cc3c2C)cc1 5.45%
CCCCCCCN1C2=NCCCN2c2ccccc21 -5.13%
CCCn1nc(C(=O)NCC2COc3ccccc3O2)c2ccccc2c1=O (centres undefined) 9.61%
O=C(COc1ccccc1[N+](=O)[O-])Nc1ccc(N2CCN(C(=O)c3cccs3)CC2)cc1 -7.09%
Cc1cccc(OCC(O)Cn2c(=N)n(CCN3CCCCC3)c3ccccc32)c1 (centres undefined) 2.86%
O=C(NCC1CCCO1)c1cccc2c1C(=O)c1ccc(N3CCC(Cc4ccccc4)CC3)cc1S2(=O)=O (centres undefined) -2.13%
C=CC[C@@H](CC(=O)NCCO)C(=O)NC[C@H](OC(=O)[C@@H](CC=C)Cc1ccc(F)cc1)c1ccccc1 16.2%
Cc1nc2ccccn2c1-c1ccnn1S(=O)(=O)c1ccc(F)cc1 3.74%
CC(C)(CC(=O)O)CC(=O)Nc1ccc(Oc2ccc(C(C)(C)C)cc2)nc1 3.47%
CN1CCN(S(=O)(=O)c2cccc(C(=O)N(C)CC(=O)Nc3ccc(Cl)c(Cl)c3)c2)CC1 21%
